In the library only some 6.5% were active in any assay of this set; here they are far more common.
Vaccinia Venus: vaccinia inhibition (Venus reporter); Vaccinia virus Venus reporter expression, fluorescence; Potency, µM (titrated, usually from 36.5 µM), hits mostly inhibitors; hit rate 0.46% among 330,000; AID 720580; calls by dose curve; tested in A549 cells; also: nearly all actives have a fitted effect of over 30% in size
FMDV antiviral: antivirals against foot and mouth disease virus | hit rate 1.2% among 410,000 | FMDV antiviral cell-based qHTS | AID 1159524 | Potency, µM (titrated, usually from 57.9 µM), usual class: inhibitors; calls by dose curve; tested in HEK293T cells; also: read-out not given here; nearly all actives have a fitted effect of over 45% in size
MARV entry inh: Marburg virus entry inhibition. Marburg virus pseudotyped entry inhibition, cell reporter. Potency, µM (doses to about 37.8 µM), usual class: inhibitors. hit rate 1.8% among 300,000. AID 540276; calls by dose curve; tested in HEK293 cells
Lassa entry inh: Lassa virus entry inhibition. Lassa virus pseudotype entry inhibition, cell reporter. Potency, µM (doses to about 37.9 µM), hits mostly inhibitors. hit rate 1.2% among 300,000; calls by dose curve; tested in HEK293 cells; also: nearly all actives have a fitted effect of over 50% in size
VACV mCherry inh: vaccinia inhibition (mCherry reporter); hit rate 0.63% among 310,000; Potency, µM (doses to about 36.5 µM), most hits filed as inhibitors; Vaccinia virus mCherry reporter infection, fluorescence; calls by dose curve; tested in A549 cells; also: nearly all actives have a fitted effect of over 35% in size
HCMV antiviral: human cytomegalovirus inhibition; HFF cells, HCMV-luciferase reporter, 72 h; stronger effect = lower value; activity change, negative = inhibition, % at 57.5 µM; hit rate 4.5% among 410,000; in the data active = activity change below about -60%; inconclusive = no clear call, values can overlap the other calls; inactive = above about -39%
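Steps: HFFs plated, 16 h 37C; compounds added; HCMV-luciferase added to MOI 1 PFU/cell; 72 h 37C; OneGlo reagent, 5 min room temperature; luminescence read, normalized to controls.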
A number is an active result; – = inactive; ? = inconclusive; · = no result shown; ! = not confirmed by another sample; [ ] = another dose, or the depositor's remark.

SMILES | Vaccinia Venus | FMDV antiviral | MARV entry inh | Lassa entry inh | VACV mCherry inh | HCMV antiviral
COc1ccc(C#Cc2cccc(-c3nc(C(=O)NCc4ccc(Oc5ccccc5)cc4)cc4c3[C@@H](CCO)N(S(=O)C(C)(C)C)C4)c2)cc1OC (some centres undefined) | – | – | · | · | – | –
COC(=O)CSCc1nc(-c2ccc(C(=O)OC)cc2)oc1C | – | – | · | 7.1µM | – | -63
C[N+](C)(C)CCN(Cc1ccc(Cl)cc1)c1ccccn1 | – | – | ? | – | – | -62.6
C#CCOC(=O)c1ccccc1C(=O)n1nnc2ccccc21 | · | 22µM | – | – | · | –
CCC1Oc2ccc(C)cc2N(CC(=O)NCCCN2CCOCC2)C1=O (centres undefined) | – | – | – | – | – | –
COc1ccc2[nH]c(=O)c(CN(CC3CCCO3)C(=O)Nc3ccccc3OC)cc2c1 (centres undefined) | ? | – | ? | ? | ? | –
O=C1N=C(N2CCOCC2)S/C1=C/c1ccc(-c2ccc(F)cc2)o1 | – | – | 2.51µM | ? | – | –
CCCCCNC(=O)C(C1CC1)n1c(=O)c(-c2ccccc2)nc2ccccc21 (centres undefined) | – | – | · | · | ? | -68.9
O=C(CCSCc1ccccc1Cl)N1CCN(c2ccc(F)cc2)CC1 | – | – | · | – | – | -64
CCOC(=O)C(NC(=O)CC)(Nc1ccccc1OC)C(F)(F)F (centres undefined) | – | – | – | – | · | –
CCN(CC)CCOC(=O)c1ccc(NC(=O)c2nn(C)c3c2COc2ccccc2-3)cc1 | ? | – | – | ? | ? | -86.7
COc1ccc2c(O)c(-c3c(C)cc(C)cc3C)c(=O)[nH]c2c1 | – | – | – | – | – | -62.6
O=C(NCc1ccco1)c1ccccc1-c1ccccc1 | · | – | – | – | · | -79.8
Cc1nnc(-c2cccc(Br)c2)c2cn(-c3ccc(Br)cc3)nc12 | ? | ? | ? | ? | – | -73
O=C(Nc1ccc2c(c1)CCCN2C(=O)c1cccs1)c1cccc(C(F)(F)F)c1 | – | ? | · | ? | – | -70
COC(=O)c1ccccc1NC(=O)CSc1nnnn1-c1ccc(C)cc1C | – | 32µM | – | ? | – | –
CCCOc1ccc(/C=C/C(=O)Nc2ccc([N+](=O)[O-])cc2C)cc1OC | · | – | ? | – | · | -96.2
COc1ccc(CN(C(=O)CN2C(=O)NC3(CCC(C)CC3)C2=O)C(C)Cc2cccs2)cc1 (centres undefined) | · | – | · | · | · | –
Cc1ccccc1NC1=C(Cl)C(=O)OC1NC(=O)c1ccccc1 (centres undefined) | – | · | – | – | – | -82
C#CCOCCOCCOCCNc1nc(N2CCN(C(=O)CCCCCCCCCCNC(=O)[C@@H](CCSC)n3cc(CCO)nn3)CC2)nc(N2CCN(C(=O)CCCCCCCCCCNC(=O)[C@H]([C@@H](C)CC)n3cc(CCCCCN)nn3)CC2)n1 | 10µM | ? | · | · | – | ·
Cc1cccc(Nc2nc(N)c([N+](=O)[O-])c(NCc3ccccc3)n2)c1 | ? | – | ? | ? | ? | -94.2
Oc1ccc(C[C@@H]2CNCCN2CC2CCCCC2)cc1 | – | – | · | · | – | ?
Cc1cc(C)c(S(=O)(=O)NCC2CCC(C(=O)NCCCN3CCC(C)CC3)CC2)c(C)c1 (centres undefined) | · | – | · | · | · | –
Cc1ccc(-c2nnc(C3CCN(S(=O)(=O)c4ccc(C)c(C)c4)CC3)o2)cc1 | –[7.34 µM] | – | – | – | –[7.34 µM] | ?
COCc1[nH]nc2c1[C@@H](c1cccc(OC)c1)C(C#N)=C(N)O2 | · | · | – | · | · | ·
SMILES | Vaccinia Venus | FMDV antiviral | MARV entry inh | Lassa entry inh | VACV mCherry inh | HCMV antiviral
CC(=O)C1=C(C)OC(N)=C(C#N)C1c1cccnc1 (centres undefined) | – | – | – | – | – | –
COc1ccc2cc(CN(Cc3cccs3)Cc3nnnn3Cc3ccccc3)c(=O)[nH]c2c1 | · | – | – | ? | · | -99
CC(C(=O)NCCN1C(=O)S/C(=C\c2cccnc2)C1=O)N1C(=O)c2ccccc2C1=O (centres undefined) | · | – | – | – | · | –
CCOC(=O)c1c(C(=O)OCC)c2c3ccccc3cc(C)n2c1C(=O)OC | · | · | – | · | · | ·
CCOC(=O)[C@]12Cc3cc(OC)ccc3[C@H]1N(CC(=O)OC)C(=O)c1cc(OC)ccc12 | – | 14µM | · | · | – | -107
COc1ccccc1C(=O)Nc1ccc(-c2cc(C(F)(F)F)nn2-c2ccccc2)cc1 | – | ? | ? | – | ? | -61
CC1CN(S(=O)(=O)c2ccc(C(=O)N3CCc4ccccc43)cc2)CC(C)O1 (centres undefined) | – | – | ? | – | – | ?
CC(C)c1ccc(CN2CCC3(CCC(CNC(=O)c4ccn(C)n4)O3)CC2)cc1 (centres undefined) | – | – | · | · | – | ·
Cc1ccc(C(=O)OCC(=O)NC2CC2)cc1S(=O)(=O)N1CCOCC1 | · | – | · | · | · | –
COc1ccccc1N(C)S(=O)(=O)c1ccc(C(=O)NCC(c2ccco2)N2CCCCC2)cc1 (centres undefined) | · | – | · | · | · | –
Cc1ccc2c(c1)/C(=N/OS(=O)(=O)c1ccccc1)CCS2 | · | – | – | – | · | –
CC1CCN(S(=O)(=O)c2ccc([N+](=O)[O-])cc2)CC1 | – | – | ? | – | – | –
C[C@H]1CN=C(N(C)C)N1CC1CCC(C(C)(C)C)CC1 (some centres undefined) | ? | ? | · | · | 7.94µM | –
CCOc1ccc(OCCNC(=O)c2cc(C3CC3)nc3c2cnn3C(C)C)cc1 | – | ? | ? | – | – | –
COC(=O)c1cccc(C(=O)N2CCCC(Nc3ccc(C)c(C)c3)C2)c1 (centres undefined) | – | – | – | – | ? | –
C#CCOCCOCCOCCNc1nc(N2CCN(C(=O)CCCCCCCCCCNC(=O)[C@H](CO)n3cc(CCCSC)nn3)CC2)nc(N2CCN(C(=O)CCCCCCCCCCNC(=O)[C@H](CO)n3cc(CCCSC)nn3)CC2)n1 | ? | – | · | · | ? | -70.9
COc1ccc(OC)c(NC(=O)c2cc(-c3cc(C)ccc3O)n[nH]2)c1 | 11.2µM | – | ? | ? | 10µM | –
O=C(COc1ccccc1C(=O)Nc1ccccc1)NC1CCCCC1 | – | · | · | · | – | ·
CCN1CCN(C(=O)c2cnn(-c3cccc(C)c3)c2C2CCN(C(=O)OC(C)(C)C)CC2)CC1 | – | – | · | ? | – | –
COC(=O)c1ccc2nc(-c3ccccc3)c(Cc3ccc(C)cc3)n2c1 | – | – | · | · | – | –
CCCC(C(=O)Nc1c(C)cccc1C)N1C(=O)C(=O)c2ccccc21 (centres undefined) | · | · | · | · | · | –
CCOC(=O)N1CCC(NC(=O)c2ccc3c(c2)N=C(CC)c2cc(C)ccc2S3)CC1 | – | ? | ? | ? | – | –
CC(C)CCNc1nc2c(c(=O)[nH]c(=O)n2C)n1CC(O)COC(C)C (centres undefined) | – | – | – | – | · | -66
CN(CC(=O)O)c1ccc(/C=C/c2ccnc3ccccc23)cc1 | – | · | · | · | – | ·
CCC(=O)C1=C(c2cccc(OC)c2)N(C(=O)CC)n2c(nnc2C2CCCCC2)S1 | ? | – | · | ? | – | -92
SMILES | Vaccinia Venus | FMDV antiviral | MARV entry inh | Lassa entry inh | VACV mCherry inh | HCMV antiviral
COc1ccccc1-c1cc(C(=O)Nc2c(C)nn(Cc3ccc(Cl)cc3)c2C)no1 | ? | 28.2µM | 10µM | ? | ? | -73.8
COCC(C)n1c(-c2ccc3c(c2)NC(=O)CO3)csc1=Nc1ccc(OC(F)F)cc1 (centres undefined) | ? | 20µM | ? | ? | ? | -88.2
COc1ccc(/C=C2\SC(=O)N(CCC(=O)N3CCCCC3CCO)C2=O)cc1 (centres undefined) | – | – | – | – | – | –
Cc1ccc(-c2csc(NC(=O)CSc3nnc4c(n3)[nH]c3ccccc34)n2)cc1 | ? | ? | ? | 3.16µM | ? | –
CO/N=C(/C)CCS(=O)(=O)c1ccccc1 | – | – | – | – | – | ?
Nc1nc(Nc2ccccc2)nc(NCc2ccccc2)c1[N+](=O)[O-] | ? | ? | ? | ? | ? | -75.2
Cc1cccc(S(=O)(=O)Nc2ccc(-n3c(C)nc4ccccc4c3=O)cc2)c1 | – | – | – | – | – | –
